A short description of assay [1]: ATG_GRE_CIS: Attagene CIS-FACTORIAL HepG2 Assay for human Glucocorticoid Response Elements (GRE) (AID 2282947). Particulars: HepG2 GRE cis-reporter, Attagene multiplex mRNA; actives raise or lower the signal. Put shortly:
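Following 24 h chemical exposure of transiently transfected HepG2 cells, total RNA was reverse-transcribed and reporter cDNA amplified, fluorescently labelled and sized by capillary electrophoresis. Signal gain or loss was fitted relative to DMSO vehicle.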

The nature of assay [2]: ATG_ISRE_CIS: Attagene CIS-FACTORIAL HepG2 Assay for human Interferon Regulatory Factor 1 (IRF1) binding to an Interferon-Stimulated Response Element (ISRE) (AID 2282948). Particulars: HepG2 ISRE cis-reporter (Attagene), mRNA transcription readout; actives raise or lower the signal. Put shortly: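 Transiently transfected HepG2 cells carrying cis-element reporter units, dosed 24 hours. Reporter mRNA quantified by RT-PCR, fluorescent primer extension, HpaI digestion and capillary electrophoresis. Bidirectional fitting relative to DMSO.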

Assay [3] in a line: ATG_M_32_CIS: Attagene CIS-FACTORIAL HepG2 Assay for M32 Transcription Factor (Internal Marker) (AID 2282949).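 Note: background control marker of the multiplexed CIS panel rather than a real target.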 Particulars: HepG2 Attagene cis-factorial M32 reporter, mRNA; actives raise or lower the signal. Put shortly:
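HepG2 cells transiently transfected with multiplexed cis-regulated reporter units, dosed 24 h. Reporter mRNA quantified by RT-PCR, 6-FAM labelling, HpaI digestion and capillary electrophoresis; bidirectional fit vs DMSO.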

The nature of assay [4]: ATG_M_06_CIS: Attagene CIS-FACTORIAL HepG2 Assay for M06 Transcription Factor (Internal Marker) (AID 2282950). Particulars: HepG2 Attagene CIS-FACTORIAL M06 internal marker reporter; actives raise or lower the signal. The method, boiled down: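 Fluorescence-labelled RT-PCR products from cis-promoter reporter units, cut with HpaI and resolved by capillary electrophoresis, give the signal. Cells are human HepG2, dosed for 24 h. Serves as background control, fitted relative to DMSO.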

Assay [5] deals with Hepatocyte nuclear factor 6 (Homo sapiens) (UniProt Q9UBC0). Description: ATG_HNF6_CIS: Attagene CIS-FACTORIAL HepG2 Assay for human Hepatocyte Nuclear Factor 6 (HNF6) (AID 2282952). Particulars: HepG2 Attagene cis-factorial HNF6 reporter transcription; actives raise or lower the signal. The method, boiled down:
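HepG2, transient MRTU transfection (cis promoters); 24 h chemical exposure; total RNA → oligo(dT) RT → PCR → 6-FAM labelling → HpaI cut → CE; bidirectional fit vs DMSO.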

Assay [6] can be described thus: ATG_MRE_CIS: Attagene CIS-FACTORIAL HepG2 Assay for human Metal Responsive Element (MRE) (AID 2282954). Particulars: HepG2 MRE cis-reporter transcription, Attagene multiplex; actives raise or lower the signal. Put shortly: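 Step one: transfect HepG2 with cis-regulated reporter units. Step two: dose 24 h. Step three: isolate RNA, RT-PCR, 6-FAM label, HpaI digest, capillary electrophoresis. Fit bidirectionally to DMSO.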

Assay [7] in a line: ATG_PXRE_CIS: Attagene CIS-FACTORIAL HepG2 Assay for human Pregnane X Receptor Element (PXRE) (AID 2282957). Particulars: HepG2 Attagene CIS-FACTORIAL PXRE reporter, mRNA; actives raise or lower the signal. The method, boiled down:
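Transfect HepG2 with MRTUs (cis promoter elements); dose chemical, incubate 24 h; isolate RNA, RT with oligo(dT), PCR, 6-FAM label, HpaI cut, CE. Gain/loss fit vs DMSO.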

A short description of assay [8]: ATG_RORE_CIS: Attagene CIS-FACTORIAL HepG2 Assay for human RAR-related Orphan Receptor Element (RORE) (AID 2282959). Particulars: HepG2 Attagene cis-factorial RORE reporter, mRNA; actives raise or lower the signal. Put shortly: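 Transient MRTU transfection of human HepG2 liver cells (FuGene 6); 24 h compound exposure; TriZol RNA, oligo(dT) RT, PCR, FAM labeling, HpaI cut, CE fragment analysis. DMSO = negative control/baseline.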

The nature of assay [9]: ATG_Sox_CIS: Attagene CIS-FACTORIAL HepG2 Assay for human SRY-box transcription factor (SOX) (AID 2282960). Particulars: HepG2 Attagene cis-factorial SOX reporter, mRNA; actives raise or lower the signal. Put shortly:
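Endogenous factor activity in human liver HepG2 cells carrying transfected cis-regulated reporter units. RNA taken 24 h post-dose, reverse-transcribed, PCR-amplified and sized by capillary electrophoresis. Gain or loss of signal fitted relative to DMSO.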

The target of assay [10] is Transcription factor Sp1 (Homo sapiens) (UniProt P08047). The assay can be described thus: ATG_Sp1_CIS: Attagene CIS-FACTORIAL HepG2 Assay for human Specificity Protein 1 (Sp1) (AID 2282961). Particulars: HepG2 Sp1 cis-reporter transcription, actives raise or lower the signal. The method, boiled down: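 Transient MRTU-transfected HepG2, 24 h compound exposure. Total RNA → oligo(dT) RT → PCR of reporter → 6-FAM primer extension → HpaI digest → CE. Endpoint fitted both directions vs DMSO.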
Sequence of Transcription factor Sp1 (Homo sapiens) (P08047 whole entry, looked up): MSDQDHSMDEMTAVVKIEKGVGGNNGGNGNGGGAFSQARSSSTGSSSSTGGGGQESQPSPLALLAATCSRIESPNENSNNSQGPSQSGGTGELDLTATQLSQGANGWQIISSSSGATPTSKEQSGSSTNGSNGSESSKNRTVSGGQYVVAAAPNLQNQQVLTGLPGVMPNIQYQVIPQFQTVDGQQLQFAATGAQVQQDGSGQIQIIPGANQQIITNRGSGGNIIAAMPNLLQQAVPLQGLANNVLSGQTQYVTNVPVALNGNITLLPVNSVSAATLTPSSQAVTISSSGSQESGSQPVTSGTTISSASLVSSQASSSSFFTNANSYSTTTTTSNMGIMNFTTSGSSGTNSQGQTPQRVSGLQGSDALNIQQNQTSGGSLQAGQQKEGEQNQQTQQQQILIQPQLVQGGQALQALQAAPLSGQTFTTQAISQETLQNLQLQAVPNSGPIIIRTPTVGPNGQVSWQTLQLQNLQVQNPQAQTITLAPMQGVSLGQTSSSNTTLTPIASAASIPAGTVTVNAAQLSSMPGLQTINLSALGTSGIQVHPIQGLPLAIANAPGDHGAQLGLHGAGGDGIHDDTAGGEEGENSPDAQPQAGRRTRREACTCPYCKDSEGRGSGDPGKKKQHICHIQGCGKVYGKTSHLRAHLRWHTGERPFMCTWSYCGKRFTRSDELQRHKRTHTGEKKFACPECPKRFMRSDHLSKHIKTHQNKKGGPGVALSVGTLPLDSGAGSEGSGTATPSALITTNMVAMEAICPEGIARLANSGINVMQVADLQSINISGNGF

Assay [11] can be described thus: ATG_SREBP_CIS: Attagene CIS-FACTORIAL HepG2 Assay for human Sterol Regulatory Element Binding (SREBP) (AID 2282962). Particulars: HepG2 Attagene cis-factorial SREBP reporter, mRNA; actives raise or lower the signal. Put shortly:
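HepG2 cells transiently transfected with multiplexed cis-promoter reporter units sensing endogenous transcription factors; reporter mRNA measured 24 h after dosing by RT-PCR, 6-FAM labeling, HpaI digestion and capillary electrophoresis. Bidirectional fit versus DMSO.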

For assay [12], the target named is Signal transducer and activator of transcription 3 (Homo sapiens) (UniProt P40763). Description: ATG_STAT3_CIS: Attagene CIS-FACTORIAL HepG2 Assay for human Signal Transducer and Activator of Transcription 3 (STAT3) (AID 2282963). Particulars: HepG2, Attagene cis-factorial STAT3 reporter transcription; actives raise or lower the signal. The method, boiled down: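 Transcript-level reporter assay. HepG2 transient MRTU transfection, 24 h exposure, fluorescence detection after RT-PCR and CE; DMSO baseline.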
Sequence of Signal transducer and activator of transcription 3 (Homo sapiens) (P40763 whole entry, looked up): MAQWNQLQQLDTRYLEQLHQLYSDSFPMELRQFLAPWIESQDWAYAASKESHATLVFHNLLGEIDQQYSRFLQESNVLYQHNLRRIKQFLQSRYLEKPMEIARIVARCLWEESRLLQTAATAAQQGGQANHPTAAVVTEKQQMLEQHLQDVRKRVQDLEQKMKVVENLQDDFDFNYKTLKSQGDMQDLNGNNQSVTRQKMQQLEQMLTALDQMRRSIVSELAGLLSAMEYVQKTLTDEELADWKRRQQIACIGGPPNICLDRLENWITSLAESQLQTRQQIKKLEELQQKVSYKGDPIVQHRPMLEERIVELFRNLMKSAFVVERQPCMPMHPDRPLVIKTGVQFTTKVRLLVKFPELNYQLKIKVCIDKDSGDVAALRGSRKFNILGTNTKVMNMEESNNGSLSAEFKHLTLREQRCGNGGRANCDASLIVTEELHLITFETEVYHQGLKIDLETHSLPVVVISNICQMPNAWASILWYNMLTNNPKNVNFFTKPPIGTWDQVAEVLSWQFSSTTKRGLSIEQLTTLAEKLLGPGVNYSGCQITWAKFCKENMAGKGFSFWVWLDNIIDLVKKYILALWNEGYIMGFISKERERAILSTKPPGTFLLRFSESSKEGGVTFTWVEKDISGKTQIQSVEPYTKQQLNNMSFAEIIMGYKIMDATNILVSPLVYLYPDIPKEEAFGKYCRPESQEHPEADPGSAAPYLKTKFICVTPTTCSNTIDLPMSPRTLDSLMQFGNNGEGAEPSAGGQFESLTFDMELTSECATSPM

The nature of assay [13]: ATG_TA_CIS: Attagene CIS-FACTORIAL HepG2 Assay for human TA Basal Promoter (AID 2282964). Particulars: HepG2 Attagene CIS-factorial TA basal promoter reporter; actives raise or lower the signal. The method, boiled down:
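Multiplexed mRNA reporter assay, HepG2, 24 h. Reporter cDNA amplified, 6-FAM primer-extended, HpaI-cut, CE-sized; DMSO = negative control and baseline.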

A short description of assay [14]: ATG_TCF_b_cat_CIS: Attagene CIS-FACTORIAL HepG2 Assay for human T-Cell-Factor with beta-catenin (TCF/b-cat) (AID 2282965). Particulars: HepG2 TCF/beta-catenin cis-reporter transcription, actives raise or lower the signal. The method, boiled down: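 Using capillary electrophoresis as the read-out, labelled reporter cDNA fragments from transiently transfected HepG2 were sized and quantified. Exposure lasted 24 hours; activity in either direction was referenced to DMSO.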

Assay [15] concerns the target Heat shock factor protein 1 (Homo sapiens) (UniProt Q00613). The assay can be described thus: ATG_HSE_CIS: Attagene CIS-FACTORIAL HepG2 Assay for human Heat Shock Transcription Factor 1 (HSE) (AID 2282953). Particulars: HepG2 HSE cis-reporter, Attagene RNA transcription; actives raise or lower the signal. The method, boiled down:
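After a 24 h incubation with test chemical, transfected HepG2 cells were harvested for RNA; reporter transcripts were measured by RT-PCR and capillary electrophoresis. Values reflect gain or loss of signal relative to DMSO.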

A short description of assay [16]: ATG_PBREM_CIS: Attagene CIS-FACTORIAL HepG2 Assay for human Phenobarbital-responsive Enhancer Module (PBREM) (AID 2282955). Particulars: HepG2 PBREM cis-reporter, Attagene multiplexed transcription; actives raise or lower the signal. The method, boiled down:
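Endogenous transcription factors in human liver HepG2 cells drive a PBREM cis-element reporter, whose transcript level after 24 h treatment is quantified by RT-PCR with capillary electrophoresis; activity fitted in both directions against DMSO.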

The target in assay [17] is Paired box protein Pax-6 (Homo sapiens) (UniProt P26367). The assay can be described thus: ATG_Pax6_CIS: Attagene CIS-FACTORIAL HepG2 Assay for human Paired Box 6 (PAX6) (AID 2282956). Particulars: HepG2 CIS-FACTORIAL PAX6 reporter transcription, RNA readout; actives raise or lower the signal. Put shortly:
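HepG2 cells transiently transfected with cis-promoter-driven multiplexed reporter units sensing endogenous transcription factor activity; 24 h chemical exposure. Reporter mRNA quantified by RT-PCR, 6-FAM labelling, HpaI digestion and capillary electrophoresis; bidirectional fit versus DMSO baseline.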

Assay [18] deals with Hypoxia-inducible factor 1-alpha (Homo sapiens) (UniProt Q16665). The assay can be described thus: ATG_HIF1a_CIS: Attagene CIS-FACTORIAL HepG2 Assay for human Hypoxia Inducible Factor 1 (HIF1A) (AID 2282951). Particulars: HepG2 Attagene cis-factorial HIF1a reporter transcription; actives raise or lower the signal. The method, boiled down: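 Transient MRTU transfection of human HepG2 liver cells, 24 h compound treatment, then total RNA isolation, oligo(dT) reverse transcription, PCR amplification, fluorescent labelling and capillary electrophoresis of reporter fragments. Gain or loss relative to DMSO.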
Sequence of Hypoxia-inducible factor 1-alpha (Homo sapiens) (Q16665 whole entry, looked up, the tested form may be a part): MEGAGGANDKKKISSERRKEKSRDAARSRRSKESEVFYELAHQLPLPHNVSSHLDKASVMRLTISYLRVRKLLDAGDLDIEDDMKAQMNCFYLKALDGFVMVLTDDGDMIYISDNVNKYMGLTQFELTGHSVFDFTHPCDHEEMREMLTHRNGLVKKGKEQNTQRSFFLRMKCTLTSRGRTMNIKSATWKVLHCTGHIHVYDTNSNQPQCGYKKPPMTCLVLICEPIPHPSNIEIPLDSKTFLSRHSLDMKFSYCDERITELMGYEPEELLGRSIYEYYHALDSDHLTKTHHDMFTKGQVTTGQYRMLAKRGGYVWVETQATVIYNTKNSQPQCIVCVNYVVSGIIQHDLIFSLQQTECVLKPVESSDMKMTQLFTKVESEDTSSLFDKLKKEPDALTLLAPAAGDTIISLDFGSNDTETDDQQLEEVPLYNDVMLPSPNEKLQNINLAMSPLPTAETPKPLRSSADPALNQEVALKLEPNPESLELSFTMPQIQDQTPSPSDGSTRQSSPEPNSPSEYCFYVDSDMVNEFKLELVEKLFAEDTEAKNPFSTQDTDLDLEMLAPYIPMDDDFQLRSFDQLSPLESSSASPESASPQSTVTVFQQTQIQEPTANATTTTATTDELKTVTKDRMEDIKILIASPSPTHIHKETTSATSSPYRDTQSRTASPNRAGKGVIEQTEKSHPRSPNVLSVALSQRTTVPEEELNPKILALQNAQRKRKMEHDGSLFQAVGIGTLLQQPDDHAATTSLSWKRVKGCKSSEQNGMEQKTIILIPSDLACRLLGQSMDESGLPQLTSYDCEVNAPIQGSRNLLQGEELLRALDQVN

The nature of assay [19]: ATG_PPRE_CIS: Attagene CIS-FACTORIAL HepG2 Assay for human Peroxisome Proliferator-activated Response Element (PPRE) (AID 2282958). Particulars: HepG2 PPRE cis-element reporter, Attagene transcription factor profiling; actives raise or lower the signal. The method, boiled down: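 HepG2, transient MRTU transfection (cis promoter elements, endogenous TFs). 24 h dosing. RNA → oligo(dT) RT → PCR → 6-FAM primer extension → HpaI digest → CE. Bidirectional fit vs DMSO.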

Calls of active or inactive are those of the source. Rule for the calls: active = hit-call score of the fitted dose curve at least 0.9, where 1 is the maximum; inactive = score below 0.9.

Sequence of Heat shock factor protein 1 (Homo sapiens) (Q00613 whole entry, looked up): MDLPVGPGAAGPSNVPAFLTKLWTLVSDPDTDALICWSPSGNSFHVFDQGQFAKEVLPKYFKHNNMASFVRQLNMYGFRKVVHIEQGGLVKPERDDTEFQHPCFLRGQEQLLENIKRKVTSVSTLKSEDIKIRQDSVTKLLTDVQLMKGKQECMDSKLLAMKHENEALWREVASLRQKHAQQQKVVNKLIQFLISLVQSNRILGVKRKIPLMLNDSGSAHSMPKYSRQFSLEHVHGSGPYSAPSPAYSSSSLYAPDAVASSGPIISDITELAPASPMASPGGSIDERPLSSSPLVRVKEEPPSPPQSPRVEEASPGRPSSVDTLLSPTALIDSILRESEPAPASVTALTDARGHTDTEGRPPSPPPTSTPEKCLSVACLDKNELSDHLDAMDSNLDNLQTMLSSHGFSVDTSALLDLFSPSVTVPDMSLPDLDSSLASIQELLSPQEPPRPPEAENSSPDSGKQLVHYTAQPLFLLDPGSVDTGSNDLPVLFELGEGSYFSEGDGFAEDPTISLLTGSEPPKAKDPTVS
Sequence of Paired box protein Pax-6 (Homo sapiens) (P26367 whole entry, looked up): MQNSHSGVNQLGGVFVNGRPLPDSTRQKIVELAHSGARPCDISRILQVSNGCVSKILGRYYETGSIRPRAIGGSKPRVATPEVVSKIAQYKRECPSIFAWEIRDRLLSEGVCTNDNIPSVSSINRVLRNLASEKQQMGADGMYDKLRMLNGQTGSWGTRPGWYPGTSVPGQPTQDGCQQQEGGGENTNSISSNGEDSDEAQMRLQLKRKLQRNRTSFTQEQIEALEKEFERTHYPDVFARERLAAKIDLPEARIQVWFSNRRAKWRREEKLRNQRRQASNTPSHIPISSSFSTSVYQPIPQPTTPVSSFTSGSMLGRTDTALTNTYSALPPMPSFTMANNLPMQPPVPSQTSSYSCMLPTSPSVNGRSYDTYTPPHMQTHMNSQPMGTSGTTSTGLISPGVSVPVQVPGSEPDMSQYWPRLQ
Sequence of Hepatocyte nuclear factor 6 (Homo sapiens) (Q9UBC0 whole entry, looked up): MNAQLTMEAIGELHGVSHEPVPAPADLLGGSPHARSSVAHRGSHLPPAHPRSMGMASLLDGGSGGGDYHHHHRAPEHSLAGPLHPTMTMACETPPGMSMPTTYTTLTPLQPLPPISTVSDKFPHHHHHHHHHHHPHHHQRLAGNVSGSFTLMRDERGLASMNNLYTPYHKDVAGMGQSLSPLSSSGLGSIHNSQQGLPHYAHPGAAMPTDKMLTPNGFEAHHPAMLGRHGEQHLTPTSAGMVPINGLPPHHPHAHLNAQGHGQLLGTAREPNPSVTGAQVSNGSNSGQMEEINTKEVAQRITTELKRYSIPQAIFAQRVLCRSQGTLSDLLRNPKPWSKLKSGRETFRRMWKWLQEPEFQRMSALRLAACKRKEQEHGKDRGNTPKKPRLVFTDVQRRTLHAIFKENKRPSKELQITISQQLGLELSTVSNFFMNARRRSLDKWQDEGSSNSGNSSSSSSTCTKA

One may read the AC50 as the concentration at which the activity in the assay is half-maximal. Consider `C[C@H]1C[C@@H]2[C@H]([C@@H](O)C[C@@]3(C)[C@H]2CC[C@]3(O)C(=O)CO)[C@@]2(C)C=CC(=O)C=C12`, for which the AC50 was 0.151 µM (active) in assay [1], 131 µM (active) in assay [3] and 62.9 µM (active) in assay [7]. The result in assay [2], in [4], in [5], in assay [6], in assay [8] and in [9] was inactive. For the same molecule, the molecule was classed as inactive in assay [10], in assay [11], in assay [12], in assay [13] and in assay [14].

With `CNCCCC12CCC(c3ccccc31)c1ccccc12`, the molecule was called inactive in assay [1], in assay [3], in [4], in assay [5], in assay [15] and in [16]. For the same molecule, the molecule was classed as inactive in assay [7], in assay [8], in [9], in [10], in assay [11] and in assay [12]. Besides, the AC50 was 17.9 µM (active) in [2], 17.4 µM (active) in [17] and 18.5 µM (active) in assay [14].

With `NC(=O)NC1NC(=O)NC1=O` (stereo not drawn), the molecule was called inactive in assay [1], in assay [3], in [4], in assay [18], in [5] and in assay [15]. Further, the outcome in assay [6], in assay [16], in assay [17], in assay [7], in assay [19] and in assay [8] was inactive. Moreover, the call in assay [9], in [10], in assay [11], in assay [12], in assay [13] and in assay [14] was inactive.

With `NC(N)=NC(=O)c1nc(Cl)c(N)nc1N`, the outcome in assay [1], in assay [3], in [4], in [5], in assay [15] and in assay [6] was inactive. The outcome in assay [17], in assay [7], in assay [8], in [9], in assay [10] and in [11] was inactive. The result in assay [12], in [13] and in [14] was inactive. The AC50 in assay [2] is 157 µM (active).

The values above are taken from PubChem BioAssay (EPA / NIEHS).
